This is one part of a sample in which hits are shown more often than they occur.
Pf apPOL block: Pf-apPOL inhibitors, biochemical, fluorescence. Plasmodium falciparum apicoplast DNA polymerase (apPOL). Recombinant Pf-apPOL, molecular beacon fluorescence, 1.5 h. inhibition, % at 10 µM. 0.25% of 210,000 active
mHTT-CaM PPI inh: mutant huntingtin-calmodulin interaction inhibitors – biochemical, AlphaScreen, primary screen; P42858; AlphaScreen His-mHTT/GST-CaM binding, luminescence; inhibition, % at 15 µM; 3.6% of 190,000 active; AID 1671202, 2021
Numbers stand for hits; - = inactive; . = not tested or not shown; ! = a repeat was not active. Rule as the data show it: active = inhibition above about 50%; inactive = the rest.

SMILES	Pf apPOL block	mHTT-CaM PPI inh
NS(=O)(=O)c1ccc(NC(NC(=O)c2cccc([N+](=O)[O-])c2)C(Cl)(Cl)Cl)cc1 (stereo not given)	-	-
O=C1Nc2ccc(Cl)cc2/C1=C/c1ccc(Cl)cc1	-	-
O=C(CN1N=C(c2ccccc2)CCC1=O)NCc1ccccn1	-	-
Cc1nc(-c2cnccn2)[nH]c(=O)c1C	-	71
CCOc1ccc(C(=O)NCc2cccnc2)cc1Cl	-	-
O=C(NCc1cccnc1)c1cc(=O)[nH]c2ccc(S(=O)(=O)N3CCCC3)cc12	-	-
COc1ccc(C2C(C#N)=C(N)Oc3nc(C)[nH]c32)cc1OCc1ccccc1 (stereo not given)	-	-
CCOc1cc2c(cc1OCC)C1C(C(=O)Nc3cc(C)ccn3)c3ccccc3C(=O)N1CC2 (stereo not given)	-	51
Cc1ccc(-c2cn3cc(C(=O)NC(C)c4cccnc4)ccc3n2)cc1C (stereo not given)	-	53
CC(C)(C)C(=O)N1CC(c2nc(-c3cccnc3)no2)C1	-	-
CC(C=Cc1ccccc1)=NOC(=O)c1cccs1	-	.
CC[C@@]1(O)C(=O)OCc2c1cc1n(c2=O)Cc2cc3c(CN(C)C)c(O)ccc3nc2-1	84	.
CCOc1ccc(-c2csc(Nc3ccc(F)cc3)n2)cc1[N+](=O)[O-]	-	91
O=C1[C@H](Cc2ccccc2)NCCCC[C@H](c2ccc(Cl)cc2)N1Cc1ccc(Cl)cc1	-	-
Cn1nc(COc2ccc(F)cc2)c2c1CCN(C(=O)Nc1ccc(F)c(Cl)c1)C2	-	54.7
CCN(CC)CCC(c1cc(OC)c(OC)c(OC)c1)c1c(OC)cc(OC)c2ccc(=O)oc12 (stereo not given)	-	-
CS(=O)(=O)c1ccc2nc(NC(=O)/C=C/c3ccccc3Cl)sc2c1	-	75.0
COc1cccc(C2C(C#N)=C(N)OC3=C2C(=O)CCC3)c1 (stereo not given)	-	-
COc1ccccc1C(=O)N1CCN=C1N1CCN(c2cccc(Cl)c2)CC1	-	-
COc1cccc(CNC(=O)c2cc3n(n2)CCCN(Cc2cccc(F)c2)C3=O)c1	-	-
Cc1cc(C)n(CCc2nn[nH]n2)n1	.	-
Nc1nc(NC(=O)c2ccc([N+](=O)[O-])cc2)nn1-c1ccccc1	-	-
Cc1ccc(NC(=O)c2cccc(S(=O)(=O)Nc3cccc(C(=O)O)c3)c2)cc1	-	-
Cc1ccc(-c2nc(N3CCOCC3)c3ccccc3n2)cc1	-	-
Cc1ccc(C(NC(=O)C(C)C)c2ccc3cccnc3c2O)cc1 (stereo not given)	-	100
SMILES	Pf apPOL block	mHTT-CaM PPI inh
O=C(NCc1cc(-c2ccco2)on1)c1c[nH]c2ccccc12	-	-
Cc1ccc(C(=O)N2CCC(CCNS(=O)(=O)c3c(C)noc3C)CC2)cc1	-	61.9
O=C1CCN(CCc2ccccc2)CCN1[C@H](COc1ccccc1)c1ccccc1	-	100
N#CC(=NNc1ccc(Cl)cc1)S(=O)(=O)c1ccsc1	-	.
N#Cc1c(N=Cc2ccco2)sc2c1CCCC2	.	-
CCCCC[C@H](C)N1C[C@H](COCc2ccccc2)Oc2cc(N3CC[C@@H](O)C3)ccc2S1(=O)=O	-	92.4
CCOc1cccc2cc(C(=O)Nc3nnc(-c4ccno4)o3)oc12	78.9	-
Cc1cccc(Nc2nc(-c3cccnc3)cs2)c1	-	-
COCCNC(=O)C1(C)CCC(=O)N1Cc1ccccn1 (stereo not given)	-	-
CC1(C)CC(N2COc3ccc4c5c(oc4c3C2)C(=O)c2ccccc2C5=O)CC(C)(C)N1	-	96.0!
O=C1CC(c2ccccc2)CC2=C1C(c1ccc(Cl)c([N+](=O)[O-])c1)Nc1ccccc1N2 (stereo not given)	-	84
Cc1ccc(NC(=O)c2cc(S(=O)(=O)N3CCc4ccccc43)ccc2F)cc1	-	-
O=[N+]([O-])c1cc(NC2OCC(O)C(O)C2O)ccc1S(=O)(=O)O (stereo not given)	61.8	-
Cc1ccc(-c2ccc(CN3C(C)C(=O)N(Cc4cn(CC5CCCCC5)nn4)CCS3(=O)=O)cc2)cc1 (stereo not given)	-	-
O=C(CC1CCN(C(=O)c2ccccc2Cl)CC1)NCCc1c[nH]c2ccccc12	-	70.8
COc1cccc(N2CCN(C(=O)c3ccc4c(c3)NC(=O)C3CCCCN43)CC2)c1 (stereo not given)	-	-
O=C(NCc1cccs1)C1CCc2sc(C(=O)N3CCOCC3)cc2C1 (stereo not given)	-	-
C[C@H]1[C@@H]2C[C@H]([C@H]3CCCCN31)[C@H](OC(=O)Nc1cccc(F)c1)C2	-	-
O=C1NC(=Nc2cccc(Cl)c2Cl)S/C1=C\c1ccc(O)c(O)c1	-	83
COC(=O)c1cc(Nc2cccc(F)c2)c2cccc(F)c2n1	-	-
COc1ccc(C2=NN3C(C2)c2cc(OC)ccc2OC32CCCCC2)cc1 (stereo not given)	-	60
Cc1nc(-c2ccc(OCc3cc(F)ccc3F)cc2)no1	-	-
CC(=O)Nc1cc(C(=O)N2CCC3(CC2)OCCO3)ccc1Sc1ccc(Cl)cc1	-	-
O=C(c1ccccc1Cl)N1CCN(c2cccc(Cl)c2)CC1	-	-
O=C(c1ccccc1Cl)N1CCc2nc3cc(-c4ccccc4)[nH]n3c(=O)c2C1	-	-
SMILES	Pf apPOL block	mHTT-CaM PPI inh
Cn1c(=N)n(CC(O)c2ccc(Cl)c(Cl)c2)c2ccccc21 (stereo not given)	-	-
Cc1cc(C)c2ccc(CO)nc2c1O	-	-
CCCCN(CC)C(=O)CSc1nc2n[nH]c(C)c2c(=N)n1-c1cccc(C)c1	-	-
O=C1CC(C(=O)N2CCc3ccccc32)CN1CCc1c[nH]c2ccc(F)cc12 (stereo not given)	-	-
COc1ccc(NS(=O)(=O)c2ccc(NS(C)(=O)=O)cc2)cc1	55	-
CCc1ccc(CNC(=O)C2CCN(c3cncnc3N3CCCC3)CC2)cc1	-	-
O=C(CSc1cccc2cccnc12)NCc1ccccc1	-	-
CC(=O)N1CCN(c2nc3c(s2)CC(C(=O)Nc2cccc4c2CCCC4)CC3)CC1 (stereo not given)	-	-
O=C(NCc1ccc(C(F)(F)F)cc1)c1cn2c(n1)COCC2	-	-
CCc1ccccc1NC(=O)C1=C(C)C(=O)OC12CCCCC2	-	-
O=C(CN(c1ccc(Cl)c(C(F)(F)F)c1)S(=O)(=O)c1ccccc1)Nc1cccnc1	-	-
Cc1sc(C(=O)N2CCCC2)c2ncnc(NCc3cccc(Cl)c3)c12	-	-
COc1ccc(OC)c(/C=C2/N=C(c3cc(Cl)ccc3Cl)OC2=O)c1	-	-
COc1ccc(NS(=O)(=O)C2CCS(=O)(=O)C2)cc1 (stereo not given)	99.8	-
COc1ccccc1CNCc1ccccc1C(F)(F)F	-	-
CCCOc1ccccc1/C=c1\sc2nc(-c3ccc(OC)cc3)nn2c1=O	-	-
Cc1cccc(C(=O)N2CCc3c(c(C(=O)NCc4ccc5c(c4)OCO5)nn3C)C2)c1	-	61.6
COc1ccc(OC)c(N2CCN(C(=O)c3ccc(C)cc3)C(C)C2=O)c1 (stereo not given)	-	-
Cc1ccc(CC(=O)N2CCc3nc(-c4ccc(F)cc4)ncc3C2)cc1	-	-
Cc1ccc(-c2n[nH]c3c2CN(C(=O)c2cnccn2)CC3)cc1	-	-
CN(C)c1ccc(/C=C2\C(=O)Nc3ccc(Br)cc32)cc1	-	99.0
Cc1cccc(C(C)C)c1NC(=O)c1ccc([N+](=O)[O-])cc1Cl	-	-
O=C(c1cccc(F)c1)N1CCC(n2c(-c3ccco3)nc3cccnc32)C1 (stereo not given)	-	-
O=C(c1cc2c(s1)CCC(C(=O)N1CCN(c3ccccc3F)CC1)C2)N1CCCC1 (stereo not given)	-	-
Cn1nc(COCc2cccc(F)c2)c2c1CCN(C(=O)Nc1ccccc1Cl)C2	-	-
CCOc1ccc(C2C(=O)N(C3CCCCC3)CC(=O)N2Cc2ccco2)cc1OC (stereo not given)	-	-
